High-throughput results: PubChem BioAssay, National Center for Advancing Translational Sciences (NCATS)
HCMV inh: qHTS Assay for inhibitors of the human cytomegalovirus (HCMV); HFF cells, HCMV-luciferase reporter, 72 h; active compounds read low; activity change, negative = inhibition, % at 57.5 µM; hit rate 4.5% among 410,000; in the data active = activity change below about -60%; inconclusive = no clear call, values can overlap the other calls; inactive = above about -39%
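Human foreskin fibroblasts infected with luciferase-reporter HCMV at MOI 1 PFU/cell, compounds at two doses. Luciferase measured 72 h post infection; normalized to buffer-only basal and Salinomycin (10uM) controls.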
FMDV inh: High Throughput Screening for Foot and Mouth Disease Virus Antivirals. FMDV antiviral cell-based qHTS. Potency, µM (highest dose often 57.9 µM), inactives show at the highest dose activity change, negative = inhibition, most hits filed as inhibitors. hit rate 1.2% among 410,000; calls by dose curve; tested in HEK293T cells; also: read-out not given here; potency is read from the fitted curve at half-maximal effect; nearly all actives have a fitted effect of over 45% in size
RE007 growth inh: qHTS Assay for Inhibitors of the HIV-1 protein Vpr; S. pombe RE007 Vpr strain, BacTiter-Glo ATP luminescence, 24 h; Potency, µM (highest dose often 92.2 µM), for inactives: at the highest dose activity change, negative = less growth, hits mostly inhibitors; hit rate 0.21% among 360,000; AID 651644, 2012; active = well fitted falling curve with a large enough effect; inconclusive = small, poorly fitted or top-dose-only effect; inactive = no such curve, though single readings can be large or run the other way; also: potency is read from the fitted curve at half-maximal effect; nearly all actives have a fitted effect of over 50% in size
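Fission yeast RE007 carrying one integrated HIV-1 vpr copy, seeded at OD 0.01 in PMG+AL medium with 23 nL pinned compound. Grown 24 h at 30 degrees; viability read by BacTiter-Glo luminescence after 5 min.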
Sm TGR block: qHTS Assay for the Inhibitors of Schistosoma Mansoni Peroxiredoxins; purified TGR, DTNB reduction, TNB absorbance 405 nm; Potency, µM (titrated, usually from 114 µM), for the others: at the highest dose activity change, negative = inhibition, hits mostly inhibitors; hit rate 3% among 360,000; AID 485364, 2010; also: potency is read from the fitted curve at half-maximal effect; nearly all actives have a fitted effect of over 60% in size
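Kinetic colorimetric format: TGR-catalysed, NADPH-driven DTNB reduction monitored via TNB absorbance. Enzyme dispensed at 20 nM; compound exposure 15 min at room temperature before reaction start.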
Tb PYK inh: qHTS of Trypanosoma Brucei Inhibitors | pyruvate kinase (Trypanosoma brucei), Q57TT1 | TbPYK enzyme, Kinase-Glo Plus ATP luminescence, 45 min | Potency, µM (titrated, usually from 76.8 µM), inactives show at the top dose activity, negative = inhibition, usual class: inhibitors | hit rate 0.12% among 410,000 | AID 624173, 2012; also: potency is read from the fitted curve at half-maximal effect; nearly all actives have a fitted effect of over 50% in size
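T. brucei PYK with substrate was exposed to pin-transferred compounds across a concentration series, then started with 130 uM ADP (final). After 45 min at room temperature, Kinase-Glo Plus luminescence was read, normalized and curve-fitted.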
Giardia FBPA inh: qHTS Assay for Inhibitors of Fructose-1,6-bisphosphate Aldolase from Giardia Lamblia. purified Giardia FBPA. Potency, µM (doses to about 59.6 µM), inactives show at the highest dose activity, negative = inhibition, usual class: inhibitors. hit rate 0.71% among 290,000. AID 2451, 2010; also: potency is read from the fitted curve at half-maximal effect; nearly all actives have a fitted effect of over 55% in size
Target sequence (A8B2U2 whole entry, looked up): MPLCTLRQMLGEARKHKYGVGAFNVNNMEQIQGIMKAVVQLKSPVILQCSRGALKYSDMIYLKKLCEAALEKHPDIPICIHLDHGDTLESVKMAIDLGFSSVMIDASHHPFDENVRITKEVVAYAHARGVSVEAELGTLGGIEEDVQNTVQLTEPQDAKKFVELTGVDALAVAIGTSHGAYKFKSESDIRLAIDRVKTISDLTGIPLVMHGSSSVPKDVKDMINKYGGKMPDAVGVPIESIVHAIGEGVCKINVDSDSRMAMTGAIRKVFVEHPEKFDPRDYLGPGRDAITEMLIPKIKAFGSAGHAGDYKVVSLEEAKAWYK
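Giardia FBPA (40 nM reagent) was preincubated 10 min at RT with compound (up to 57.5 uM final), then substrate plus GAPDH/TPI/NAD/arsenate coupling system with diaphorase/resazurin was added; resorufin fluorescence (525/598 nm) was read after 20 min.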
* marks the source's active call; other numbers are inactive results; ? = inconclusive; · = no result given; ! = not confirmed by another sample; [ ] = dose if it differs, or a comment. A selection: hits, their analogues and other compounds. The true share with any hit is near 7.7%. Unless noted, calls follow the shape of the dose curve; as a rule, active = well fitted curve in the direction sought with a large enough effect; inconclusive = small, poorly fitted or top-dose-only effect, or another doubt; inactive = no such curve, though single readings can be large; an effect the other way counts as inactive or inconclusive. % is scaled to controls: 0 for no effect and ±100 for the full control effect.

SMILES	HCMV inh	FMDV inh	RE007 growth inh	Sm TGR block	Tb PYK inh	Giardia FBPA inh
COc1ccc2c(c1)CCC1[C@@H]2CCC2(C)[C@@H](NCCCCCCN3C(=O)C=CC3=O)CC[C@@H]12 (stereo not given in full)	·	-8%	·	·	·	14%
CC1=CC(C)(C)Nc2ccc(OC(=O)C(Cc3ccccc3)N3C(=O)c4ccccc4C3=O)cc21 (stereo not given)	?	0%	12%	7%	3%	-3%
Cc1cccc(C(=O)NCC(=O)OCc2cc(=O)n3nc(C4CCCCC4)sc3n2)c1	22	-2%	·	0%	-4%	·
CN(C)c1ncc2nc(-c3ccccc3)c(=O)n(C)c2n1	·	31%	·	·	·	0%
Cc1nc2ccccc2n1CC(O)COCC1CC=CCC1 (stereo not given)	-81*	?	-18%	3%	-1%	-6%
CCOC(=O)C(C(=O)OCC)C(Nc1ccc(Br)cc1)c1ccccc1 (stereo not given)	5	13µM*	-17%	-16%	-7%	1%
Cc1cccc(Nc2nc(NCc3ccco3)c3ccccc3n2)c1	-95*	28µM*	-2%	-5%	-1%	?
CC(C)N1CCc2c(sc(NC(=O)CCS(=O)(=O)c3ccccc3)c2C#N)C1	14	0%	-28%	14µM*	0%	-21%
CCCCCCC1=Cc2cc(OC)c(OC)cc2C(CC(=O)/C=C/OC)O1 (stereo not given)	·	·	·	·	·	-8%[12.9 µM]
CC(=O)N1CCc2c(sc3c2c(=O)n(-c2ccc(C)cc2)c(=O)n3Cc2ccccc2C)C1	-26	-13%	·	-8%	-4%	·
Cc1ccccc1Cn1c2ccccc2c2cnn(CC(=O)NCc3ccccn3)c(=O)c21	0	-12%	-3%	2%	1%	-7%
COc1cccc(C2=Nn3c(nnc3-c3ccc(OC)c(OC)c3)SC2)c1	·	·	·	·	·	1%
O=C(N/N=C/c1ccc[nH]1)c1cc2ccccc2cc1O	-99*	9%	4%	?	3%	?
O=C(c1cccc(F)c1)N1CC(=O)N2[C@@H](CO)[C@@H](c3ccc(Br)cc3)[C@@H]2C1	0	·	·	·	·	·
Cc1ccccc1Nc1c(-c2ccco2)nc2c(C)cccn12	-36	-14%	·	?	2%	·
CC(C)C(=O)NC(=S)/C=C1/N(C)c2ccccc2C1(C)C	?	-29%	-22%	14%	-13%	-8%
O=C(O)c1ccc(N/N=C/c2cc(Br)cs2)cc1	-33	-72%	?	-2%	4%	19%
O=C(Cn1ncc2c3ccccc3n(Cc3ccccc3)c2c1=O)NCCCN1CCCC1=O	-67*	-18%	15%	-20%	-1%	-3%
CCC[C@H]1[C@@H](NS(=O)(=O)c2cccc(C)c2)CC[C@@]23CCCN2C(=O)CCC[C@@H]13	35	·	·	·	·	·
CCOc1ccc(NC(=O)C(c2ccccn2)N(C(=O)CCl)c2ccc(OC)cc2)cc1 (stereo not given)	12	13%	-15%	45µM*	-18%	7.1µM*
CCn1c(=O)c2cc(C(=O)NCCc3cccc(C)c3)sc2c2ccccc21	-20	-8%	·	-5%	0%	·
O=C(Nc1ccccc1F)C(=Cc1sc(N2CCOCC2)nc1-c1ccccc1)C(=O)Nc1ccccc1F	-70*	0%	-5%	-13%	0%	2%
Cc1nc2nc(SCC(=O)NCc3ccco3)nn2c(C)c1Cc1c(F)cccc1Cl	-24	?	28%	50µM*	-5%	-1%
Cc1ccsc1/C=N/NC(=O)c1cc(-c2ccncc2)nc2ccccc12	-95*	-20%	2%	-4%	-5%	-2%
Cc1cc2nc(/N=C(\N)NC(=O)C(C)C)nc(C)c2cc1C	-28	-27%	-12%	3%	-14%	-13%
SMILES	HCMV inh	FMDV inh	RE007 growth inh	Sm TGR block	Tb PYK inh	Giardia FBPA inh
Cc1ccnc(NC(c2ccncc2)c2c(C)[nH]c3ccccc23)c1 (stereo not given)	-21	-19%	-15%	2µM*	-12%	-5%
COc1ccc(NC(=O)C(NS(=O)(=O)c2cccc3nsnc23)c2ccccc2)cc1 (stereo not given)	16	14%	·	-2%	0%	·
Cc1cc(C)c2nc(NC(=O)c3ccc4c(=O)n5c(nc4c3)CCCCC5)sc2c1	-72*	-26%	-7%	-8%	-5%	0%
CC(C)(C)CC(C)(C)c1ccc(OCCOCC[N+](C)(C)Cc2ccccc2)cc1	-94*	?	2%	2%	8%	2%
CCN1Cc2c(/C=C/c3ccccc3)nc3ccc(OC)cc3c2N(c2cccc(Cl)c2)C1	-102*	40µM*	·	40µM*	4%	0%
O=C(c1ccccc1F)N(Cc1ccc(F)cc1)C1CCS(=O)(=O)C1 (stereo not given)	-17	-8%	-3%	16%	-9%	12%
COCCNC(=S)NC(=O)c1ccc(C(C)(C)C)cc1	-35	13%	-24%	40µM*	-4%	-13%
CC(Sc1ccccc1)C(=O)Nc1ccc(S(=O)(=O)N2CCOCC2)cc1 (stereo not given)	-64*	5%	-15%	-4%	1%	17%
COc1ccc(S[C@]2(C(=O)N3CCOCC3)CC(=O)N(c3ccc4ccccc4c3)[C@@H]2c2ccc(OC)cc2)cc1	-10	·	·	·	·	·
O=C(Nc1ccccc1)Nc1nnc(CSCc2ccccc2Cl)s1	?	0%	13%	0%	-13%	1%
CC(=O)NC1=C(Nc2ccc(N(C)C)cc2)C(=O)c2ccccc2C1=O	-88*	-12%	?	?	-10%	-28%
O=C(Nc1ccc(S(=O)(=O)N2CCN(Cc3ccccc3)CC2)cc1)c1cnccn1	-86*	?	7%	?	-1%	-6%
CC(C)C[C@@H](NC(=O)[C@@H](COC(C)(C)C)NC(=O)[C@H](Cc1ccc(O)cc1)NC(=O)[C@@H](CO)NC(=O)[C@@H](Cc1c[nH]c2ccccc12)NC(=O)[C@@H](Cc1cnc[nH]1)NC(=O)[C@@H]1CCC(=O)N1)C(=O)N[C@H](CCCN=C(N)N)C(=O)N1CCC[C@H]1C(=O)NNC(N)=O	·	·	·	·	-9%	·
CCOc1ccccc1NC(=O)CSc1nc2ccccc2c2nc(CCn3cncc3C)nn12	-65*	-28%	·	-4%	1%	·
O=C(Nc1ccc(F)cc1)N1CCN(c2ccc3nnc(-c4ccc(F)cc4)n3n2)CC1	-69*!	?	10%	-4%	-5%	-6%
CCC1Sc2ccc(S(=O)(=O)Nc3ccc(OC)c(OC)c3)cc2NC1=O (stereo not given)	-76*	-21%	9%	-12%	-4%	7%
COc1ccccc1N(C)S(=O)(=O)c1ccc(C(=O)OCC(=O)NCc2ccco2)cc1	-6	-12%	-4%	1%	-8%	2%
Cc1cc2c(NCc3ccccc3)ncnc2s1	-76*	?	-4%	-3%	-5%	-3%
CCOC(=O)CCCCCC(=O)Nc1ccc2c(c1)C(=O)N([C@H](C)CO)C[C@@H](C)[C@@H](CN(C)S(=O)(=O)c1ccc(C)cc1)OCCCC[C@H](C)O2	12	·	·	·	·	·
CC(C)C(=O)N1CCN(c2ccc(NC(=O)c3ccc4c(c3)OCCO4)cc2Cl)CC1	-80*	11µM*	-1%	-24%	-1%	-27%
O=c1[nH]c2ccc(NC(=S)NCc3ccccc3)cc2[nH]1	-30	-14%	11%	8.9µM*	-10%	-4%
